From PubChem
D3 antag: qHTS of D3 Dopamine Receptor Antagonist: qHTS; D(3) dopamine receptor (Homo sapiens), P35462; D3R cells, DiscoveRx beta-arrestin luminescence, antagonist mode; active compounds read low; max response, negative = inhibition, %; hit rate 2.5% among 360,000; in the data active = max response below about -50%; inconclusive = no clear call, values can overlap the other calls
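Cells expressing the human receptor were seeded at 1500 cells/well, incubated overnight at 37 degrees C in 5% CO2, then exposed to library compounds with dopamine controls for 90 minutes at 37 degrees C before luminescent detection.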
Akt phos inh: HTS Assay for Inhibitors of Akt Phophorylation: Primary Screen; Neuro2A IGF-stimulated pAkt S473 HTRF, 20 min; active compounds read low; activity change, % for hits at 50 µM; hit rate 0.32% among 360,000; in the data active = activity change below about -80%; inconclusive = mostly about -51% to -80%
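Single-point screen (50 µM final compound) in Neuro2A cells stimulated 20 min with 6 nM IGF at 37 deg C. After lysis, Ser473-phosphorylated Akt read by HTRF (ex 330 nm, em 615/665 nm) as the 665/615 ratio.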
LDHA inh: qHTS assay for inhibitors of human lactate dehydrogenase | hit rate 0.15% among 480,000 | AID 1347041, 2019 | purified LDHA, NADH/diaphorase-resazurin fluorescence; active compounds read low | activity change, % (values are at about 110 or 230 µM); in the data active = activity change below about -30%; inconclusive = mostly about -25% to -30%
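Human LDH5 (2 nM) was incubated with 0.06 mM NADH and 0.2 mM pyruvate for 5 min at room temperature in Tris pH 7.4. Remaining NADH was coupled through diaphorase/resazurin, and resorufin fluorescence was read at 0 and 20 min.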
RGS4 inh: Inhibitors of Regulator of G Protein Signaling (RGS) 4: qHTS. Regulator of G-protein signaling 4 (Homo sapiens), P49798. Transcreener GDP fluorescence polarization, RGS4-accelerated GTP hydrolysis. Potency, µM (top dose mostly 114 µM), actives largely listed as inhibitors. hit rate 0.039% among 390,000. AID 504845, 2011; active = well fitted inhibition curve with a large enough effect; inconclusive = small, poorly fitted or top-dose-only effect; inactive = no such curve, though single readings can be large or run the other way; also: nearly all actives have a fitted effect of over 75% in size
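MLSMR compounds (23 nl, pin-transferred) preincubated 10 min at room temperature with a 500nM (2x) first reagent, then RGS4 at 900nM (2x) plus Transcreener GDP mix added; fluorescence polarization (620/688 nm) read before and after 90 min at 30 °C.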
PI4K2A block: qHTS for small molecular inhibitors of PI4K2A | Phosphatidylinositol 4-kinase type 2-alpha (Homo sapiens), Q9BTU6 | AID 1346378, 2018 | activity change, negative = inhibition, % at 76.9 µM | hit rate 0.13% among 420,000 | purified PI4K2A, ADP-Glo luminescence, 1 h; active compounds read low; in the data active = activity change below about -50%; inconclusive = mostly about -30% to -49%
Target sequence (Q9BTU6 whole entry, looked up): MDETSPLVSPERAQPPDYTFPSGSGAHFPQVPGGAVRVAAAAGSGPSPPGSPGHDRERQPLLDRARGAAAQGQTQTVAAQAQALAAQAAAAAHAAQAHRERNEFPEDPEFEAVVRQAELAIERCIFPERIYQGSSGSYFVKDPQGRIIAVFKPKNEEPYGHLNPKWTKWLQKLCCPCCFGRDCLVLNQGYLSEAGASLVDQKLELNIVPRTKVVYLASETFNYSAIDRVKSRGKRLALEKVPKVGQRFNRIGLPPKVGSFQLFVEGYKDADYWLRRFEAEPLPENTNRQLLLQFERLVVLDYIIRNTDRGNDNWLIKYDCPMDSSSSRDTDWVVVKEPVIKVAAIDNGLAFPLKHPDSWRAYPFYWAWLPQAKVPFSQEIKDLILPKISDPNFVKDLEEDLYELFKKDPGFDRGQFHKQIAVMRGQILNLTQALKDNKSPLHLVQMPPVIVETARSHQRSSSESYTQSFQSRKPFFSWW
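Compounds are screened against recombinant PI4K2A using PI as substrate and ATP, the latter dispensed at 300 microM. Reactions run one hour at ambient temperature before ADP-Glo detection; full inhibition defined by wells lacking enzyme.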
DRD3 agonist: qHTS of D3 Dopamine Receptor Agonist: qHTS | D(3) dopamine receptor (Homo sapiens), P35462 | D3R DiscoveRx beta-arrestin cells, luminescence, 90 min | max activation, % | hit rate 0.58% among 410,000 | AID 652048, 2013; in the data active = max activation above about 30%
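Agonist-mode cell screen: cells plated at 1500/well and incubated overnight at 37 °C, then exposed to library compounds for 90 min at 37 °C. Detection reagent was added for 30–60 min at room temperature, and luminescence was read.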
A number is an active result; i = inactive; ? = inconclusive; nt = no result shown; [ ] = dose if it differs, or a comment. An excerpt weighted towards active compounds, which were near 2.8% of everything screened.

SMILES	D3 antag	Akt phos inh	LDHA inh	RGS4 inh	PI4K2A block	DRD3 agonist
COc1ccc(Cl)cc1C(=O)OCC(=O)c1c(N)n(C)c(=O)n(C)c1=O	i	i	i	nt	-70.7	i
COc1ccccc1NC(=O)c1cc2ccc(O)cc2o/c1=N\O	-75	i	i	i	i	i
CCOC(=O)/C(C#N)=C/c1c(N2CCN(c3cccc(Cl)c3)CC2)nc2c(C)cccn2c1=O	i	i	i	i	i	i
COc1cccc(C2CC(=O)Nc3nc(C)[nH]c(=O)c32)c1OC (centres undefined)	nt	nt	i	nt	nt	nt
COc1ccc(N2C(=O)C3ON(C4SC(=S)N(C)C4(C)C)C(c4ccc([N+](=O)[O-])cc4)C3C2=O)cc1 (centres undefined)	-65.0	i	i	i	i	i
COc1cc(C(=O)Nc2ccc(S(=O)(=O)N3CCOCC3)cc2)c([N+](=O)[O-])cc1OC	i	i	i	i	i	40.2
Cc1ccn2cc(-c3c(-c4ccccc4C)n(C)c(=O)n(C)c3=O)nc2c1	nt	nt	i	nt	nt	nt
Clc1ccc(CNCCCSc2ncccn2)cc1Cl	-67.2	i	i	i	i	i
CN(C)CC1CC/C(=C\c2ccc(O)cc2)C1=O (centres undefined)	-61	i	i	?	i	i
CN1CCN(C(=O)c2ccccc2N(Cc2ccccc2)S(=O)(=O)c2ccccc2)CC1	-60	i	i	i	i	i
COc1ccccc1/C=C/C(=O)c1cc(Br)ccc1OC(=O)c1ccco1	-56	i	i	?	i	i
O=C(c1cc2ccccc2o1)c1nc2c(n1O)CCCCC2	-79.1	i	i	i	i	i
Cc1cc(Cl)cc(C)c1OCCCCN1CCOCC1	-58	nt	i	i	i	i
NC(=O)c1ccc(S(=O)(=O)N2CCN(c3nc(-c4cccnc4)nc4ccccc34)CC2)cc1	nt	nt	i	nt	nt	nt
O=C(OC1CC2CC1[C@H]1CCCCN1C2=O)N1CCN(c2ccccc2)CC1 (some centres undefined)	i	i	i	nt	i	i
CCOc1ccc(CN2CCN(C(=O)c3ccco3)CC2)cc1	i	i	?	i	i	i
CCn1c(C(=O)OC)cc2c1ccn2-c1ccc(F)cc1	-77.4	i	i	i[11.4 µM]	i	i
CC(=O)N1CCN(C(C(=O)O)c2c[nH]c3ccccc23)CC1 (centres undefined)	nt	nt	i	nt	nt	nt
FC(F)C(F)(F)Oc1cccc(Nc2nccn3c(-c4ccc5ccccc5c4)cnc23)c1	i	i	-79.3	nt	i	i
Cc1ccc(Oc2nc3c(c(=O)n(Cc4ccccc4)c(=O)n3C)n2C)cc1C	nt	nt	i	i	i	35
CCOC(=O)CSc1nsc(SCC(=O)OCC)c1C#N	i	i	i	i	i	i
O=C(Cc1ccccc1)Nc1cccc([N+](=O)[O-])c1	i	i	i	i[11.4 µM]	i	i
COC(=O)CSc1n[nH]c(=S)s1	-68	i	i	i	i	i
Cc1cccc(C(=O)NNC(=S)NC(=O)/C=C/c2cccs2)c1	nt	nt	i	nt	nt	nt
CCCCCCCC/C=C\CCCCCCCC(=O)NCc1ccc(O)c(OC)c1	nt	nt	nt	i	i	i
SMILES	D3 antag	Akt phos inh	LDHA inh	RGS4 inh	PI4K2A block	DRD3 agonist
COc1ccc2cc(C(=O)N3CCNC(=O)C3)c(C)nc2c1	nt	nt	i	nt	nt	nt
CCOC(=O)C1CCCN(Cc2ccccc2C)C1 (centres undefined)	-64	nt	i	i	i	i
Oc1ccc(C(c2c[nH]c3ccccc23)c2c[nH]c3ccccc23)cc1	nt	nt	i	nt	nt	nt
COCCNC(=O)c1ccc(C)cc1C	i	i	i	i	i	i
CN1CCc2c(sc(/N=C/c3c[nH]c4ccccc34)c2C(N)=O)C1	-52	i	i	i	i	i
CCSc1ccc([C@@H]2[C@H]3C(=O)N(CC)C(=O)[C@H]3[C@]3(C(=O)OC)CCCCN23)cc1OC	i	i	i	i	i	62.7
CSCCC(NC(=O)c1ccc(-c2ccc(Cl)cc2)s1)C(=O)O (centres undefined)	nt	nt	i	nt	nt	nt
